Screening data as filed in PubChem.
C diff HTS: blocks growth of Clostridium difficile | AID 1259249 | Clostridium difficile clinical isolate growth, OD600, 24 h; hits give low values | 0.25% of 86,000 active | growth activity, negative = inhibition, % at 16 µg/mL (by protocol);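 active = mean growth activity at or below -80% and every replicate also at or below -80%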;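 also: 0% = DMSO wells and -100% = levofloxacin 16 µg/mL wells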
* hit, by the source's call; ! = a repeat was not active. Shown is part of a subset that was picked to be rich in hits.

SMILES | C diff HTS
CN(C)C(=O)c1cccc(-c2ccc(C3[C@@H]4CN(Cc5ccccc5F)C[C@H]3N4)cc2)c1 (stereo not given in full) | 59
C[C@@H]1CCCCO[C@@H](CN(C)CC2CCCCC2)[C@@H](C)CN([C@@H](C)CO)C(=O)c2cc(NC(=O)Nc3ccc(C(F)(F)F)cc3)ccc2O1 | -58
COc1ccc(-c2ccc(C3[C@@H]4CN(Cc5ccccn5)C[C@H]3N4)cc2)cc1 (stereo not given in full) | -12
CCNC(=O)C[C@H]1CC[C@H]2[C@@H](COC[C@@H](O)CN2C(=O)Nc2ccc(C(F)(F)F)cc2)O1 | -102*!
COc1ccccc1-c1ccc2n(c1=O)C[C@H]1[C@H](CO)[C@@H](C(=O)N[C@H](C)c3ccccc3)[C@@H]2N1C | -4
C[C@H]1CCCCO[C@H](CN(C)S(=O)(=O)c2cn(C)cn2)[C@@H](C)CN([C@@H](C)CO)C(=O)c2cc(NC(=O)CCCN(C)C)ccc2O1 | -81*
C[C@@H]1CCCCO[C@H](CN(C)C(=O)Cc2ccccc2)[C@H](C)CN([C@@H](C)CO)C(=O)c2cc(NC(=O)Nc3cccc4ccccc34)ccc2O1 | 5
COc1cccc(CN2C[C@@H]3N[C@H](C2)C3c2ccc(-c3cccc(C#N)c3)cc2)c1 (stereo not given in full) | 43
COc1ccc(S(=O)(=O)N2C[C@@H](O)COC[C@@H]3O[C@H](CC(=O)NCCN4CCCCC4)CC[C@H]32)cc1 | -1
O=C1CS(=O)(=O)C(c2ccccc2)N1c1ccc(Cl)cc1 (stereo not given) | 1
CCC(=O)N1CCC2(CC1)CN(C(=O)c1ccccn1)[C@H](CO)c1c2c2ccc(OC)cc2n1C | -4
O=C(Nc1ccccc1F)N1CCCCN2[C@@H](CO)[C@@H](c3ccc(/C=C/c4ccccc4)cc3)[C@@H]2C1 | -96*
O=C(C[C@H]1CC[C@@H]2[C@H](COC[C@@H](O)CN2C(=O)Nc2ccc(Cl)c(Cl)c2)O1)NCc1ccc(F)cc1 | -7
COc1cccc(CN2[C@@H]3CNC[C@H]2[C@H]3c2ccc(-c3ccccc3OC)cc2)c1 | -8
O=C(C[C@H]1CC[C@@H]2[C@H](COC[C@H](O)CN2C(=O)Nc2ccc(Cl)c(Cl)c2)O1)NCc1ccc(F)cc1 | -91*
O=C(N[C@H]1CC[C@@H](CC(=O)N2CCc3ccccc3C2)O[C@H]1CO)C1CCC1 | -3
CC(C)CC#Cc1ccc([C@H]2[C@@H](CO)N3CCCCN(C(=O)Nc4ccccc4)C[C@H]23)cc1 | -87*
CNC(=O)C[C@H]1CC[C@H]2[C@@H](COC[C@H](O)CN2C(=O)Nc2ccc(Cl)c(Cl)c2)O1 | -28
COc1cc(CN2CC3(CN(S(=O)(=O)c4cccs4)C3)c3c(n(C)c4cc(OC)ccc34)[C@@H]2CO)cc(OC)c1 | -87*
COc1ccccc1NC(=O)N[C@@H]1CC[C@@H](CCNS(=O)(=O)c2ccc(F)cc2)O[C@@H]1CO | -4
CCN1[C@@H]2c3ccc(-c4ccc(F)cc4)c(=O)n3C[C@@H]2[C@@H](CO)[C@@H]1C(=O)NC1CCC1 | 2
C[C@@H]1CN([C@@H](C)CO)C(=O)c2cc(NC(=O)CCCN(C)C)ccc2O[C@@H](C)CCCCO[C@@H]1CN(C)S(=O)(=O)c1cn(C)cn1 | -9
COc1cccc(-c2ccc(C3[C@@H]4CN(Cc5cccc(F)c5)C[C@H]3N4)cc2)c1 (stereo not given in full) | -99*
O=C(CCN1CCCCC1)NCC[C@@H]1CC[C@@H](NC(=O)Nc2ccc(Cl)cc2)[C@H](CO)O1 | 0
O=C(C[C@@H]1CC[C@H]2[C@@H](COC[C@@H](O)CN2C(=O)Nc2ccc(Cl)c(Cl)c2)O1)NC1CCC1 | -102*!
SMILES | C diff HTS
C[C@@H]1CCCCO[C@@H](CN(C)CC2CC2)[C@H](C)CN([C@@H](C)CO)C(=O)c2cc(NC(=O)Nc3ccc(C(F)(F)F)cc3)ccc2O1 | 4
CC(C)NC(=O)Nc1ccc2c(c1)C(=O)N([C@H](C)CO)C[C@H](C)[C@H](CN(C)C)OCCCC[C@H](C)O2 | 5
COc1ccc(NC(=O)Nc2ccc3c(c2)CC(=O)N([C@H](C)CO)C[C@@H](C)[C@@H](CN(C)Cc2ccc(C(=O)O)cc2)O3)cc1 | 1
Cc1cccc(-c2ccc(C3[C@@H]4CN(Cc5ccccc5F)C[C@H]3N4)cc2)c1 (stereo not given in full) | -98*
O=C(Nc1ccc(F)cc1)N1[C@@H](CO)[C@@H]2c3ccccc3NC[C@@H]21 | -4
CCC(=O)N(C)C[C@H]1Oc2ncc(-c3ccccc3C)cc2C(=O)N([C@@H](C)CO)C[C@@H]1C | -2
CCCN(C)C[C@@H]1Oc2ncc(C#CC3(O)CCCC3)cc2C(=O)N([C@H](C)CO)C[C@@H]1C | 8
Fc1ccccc1CN1[C@@H]2CNC[C@H]1C2c1ccc(-c2ccccc2)cc1 (stereo not given in full) | -8
C[C@@H]1CN([C@@H](C)CO)S(=O)(=O)c2ccc(C#CCN(C)C)cc2O[C@H]1CN(C)Cc1cccnc1 | -2
COCC(=O)N1CC2(C1)[C@@H](c1ccc(-c3ccc(F)cc3)cc1)[C@H](CO)N2C(C)=O | 1
COc1cccc(CN2[C@@H]3CNC[C@H]2C3c2ccc(-c3ccc(C)cc3)cc2)c1 (stereo not given in full) | -9
O=C(C[C@H]1CC[C@H]2[C@@H](COC[C@H](O)CN2C(=O)Nc2ccc(C(F)(F)F)cc2)O1)NCCc1ccncc1 | -18
C[C@@H]1CN([C@@H](C)CO)C(=O)c2cc(NC(=O)Nc3ccc(C(F)(F)F)cc3)ccc2O[C@@H](C)CCCCO[C@@H]1CN(C)CC1CCCCC1 | -12
C[C@@H]1CCCCO[C@H](CN(C)CC2CCCCC2)[C@@H](C)CN([C@H](C)CO)C(=O)c2cc(NC(=O)Nc3ccc(C(F)(F)F)cc3)ccc2O1 | -59
O=C(NC1CCC1)[C@@H]1[C@@H](CO)[C@@H]2Cn3c(cccc3=O)[C@@H]2N1CCc1ccccc1 | -2
O=C(C[C@H]1CC[C@@H]2[C@H](COC[C@H](O)CN2C(=O)Nc2ccc(Cl)c(Cl)c2)O1)NCc1ccc(Cl)cc1 | -52
C/C=C/c1ccc2c(c1)O[C@@H](CN(C)C(=O)C1CCOCC1)[C@@H](C)CN([C@@H](C)CO)S2(=O)=O | 2
O=C(C[C@H]1CC[C@@H]2[C@H](COC[C@@H](O)CN2C(=O)Nc2ccc(Cl)c(Cl)c2)O1)NC1CCC1 | 48
COc1ccc2c3c([nH]c2c1)[C@@H](CO)N(C(=O)Nc1ccc(F)cc1)CC31CN(S(=O)(=O)c2cccs2)C1 | -95*
CC(=O)N1[C@@H]2c3ccc(/C=C/c4ccccc4)c(=O)n3C[C@@H]2[C@@H](CO)[C@@H]1C(=O)Nc1nccs1 | 6
COc1ccc2c3c([nH]c2c1)[C@H](CO)N(C(=O)Nc1ccc(F)cc1)CC31CN(S(=O)(=O)c2ccccc2)C1 | -2
CC(C)C(=O)Nc1ccc2c(c1)C(=O)N(C)[C@H]1CC[C@@H](CC(=O)NC3CCCC3)O[C@@H]1CO2 | -2
COc1cccc(S(=O)(=O)N[C@@H]2CC[C@@H](CCNC(=O)Cc3ccncc3)O[C@@H]2CO)c1 | 4
Cc1ccccc1-c1ccc(C2[C@@H]3CN(S(=O)(=O)Cc4ccccc4)C[C@H]2N3)cc1 (stereo not given in full) | 52
